Assay [1] can be described thus: Cell Viability - MRC5 (AID 434; calls by dose curve;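 note: potency is the fitted concentration of half-maximal effect; cells exposed to compound for 40 hours at 37 °C; potency reflects cytotoxicity seen as loss of intracellular ATP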). To be noted: MRC5 lung fibroblast viability, qHTS. The essentials:
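Decrease in intracellular ATP, quantified by luciferase light output, reflects compound toxicity toward MRC5 cells exposed for 40 hr in complete culture medium. Concentration-response curves, scaled between DMSO and 100 uM tamoxifen, gave AC50 values.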
(In general: In qHTS, concentration-response curves come from the screen itself.)

Assay [2] is described as follows: Cell Viability - NIH 3T3 (AID 541).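 Note: plate controls were DMSO alone for no effect and tamoxifen positive control for full effect; nearly all actives have a fitted effect of over 25% in size.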 The following applies: NIH 3T3 cell viability, qHTS; activity change, negative = cytotoxicity: at 92.2 µM (top of the series). An outline of the steps: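 In this cytotoxicity screen, acute toxicity is scored as an ATP drop measured by CellTiter-Glo in NIH 3T3 fibroblasts following a 40 hr, 37 °C incubation with compound.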
A short description of assay [3]: Cell Viability - LYMP2-025 (AID 976).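 Note: cells exposed to compound for 24 h at 37 °C; plate controls were DMSO only for no effect and tetraoctylammonium bromide control for full effect.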 The following applies: LYMP2-025 lymphoblastoid cell viability; series mostly up to 92.2 µM. The essentials: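 Luminescent ATP readout after 24 hr treatment of a human lymphoblastoid line (LYMP2-025, 2500 cells/well, 37 C). Reagent developed 30 min at room temperature; AC50 fitted with the Hill equation.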
Assay [4] can be described thus: Cell Viability - LYMP2-010 (AID 981).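 Note: cells exposed to compound for 24 hours at 37 °C; % is set by controls: 0 for no effect and ±100 for the full control effect; nearly all actives have a fitted effect of over 55% in size.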 The following applies: LYMP2-010 lymphoblastoid cell viability, qHTS; series mostly up to 92.2 µM. An outline of the steps: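 This 24 hr viability screen uses LYMP2-010 lymphoblastoid cells, quantifies ATP via luciferase luminescence, and derives AC50 from Hill fits of qHTS concentration-response data.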
A short description of assay [5]: Cell Viability - LYMP2-018 (AID 985).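 Note: compound exposure lasted 24 hr at 37 °C; plate controls were DMSO only for no effect and tetraoctylammonium bromide at 92 µM for full effect; nearly all actives have a fitted effect of over 50% in size.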 The following applies: LYMP2-018 lymphoblastoid cells, viability (qHTS); series mostly up to 92.2 µM. An outline of the steps: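 In this qHTS viability assay, cells are treated for 24 hr and cellular ATP is quantified by luciferase-based luminescence, with tetraoctylammonium bromide as positive control.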
A short description of assay [6]: Cell Viability - LYMP2-022 (AID 987).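 Note: 0% = DMSO alone and full effect = tetraoctylammonium bromide at 92 µM; nearly all actives have a fitted effect of over 55% in size.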 To be noted: LYMP2-022 lymphoblastoid cell viability; series mostly up to 92.2 µM. The essentials:
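In this qHTS cytotoxicity screen, compound titrations were incubated 24 hr at 37 C with human lymphoblastoid cells in complete medium. Luciferase-based ATP luminescence provided the viability signal.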

For assay [7], the target named is Estrogen receptor (Homo sapiens) (UniProt P03372). In words: qHTS assay for small molecule antagonists of estrogen receptor alpha signaling (AID 588513; active = well fitted curve in the direction sought with a large enough effect in the signal ratio, with a control signal flat, not every such curve was filed as active; the % refers to the signal ratio; note: % is set by controls: 0 for no effect and ±100 for the full control effect). To be noted: ER-alpha-UAS-bla HEK293, beta-lactamase ratio, antagonist mode; series mostly up to 76.9 µM. The essentials:
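Fluorescence from CCF4 substrate after 2 h at room temperature gave reporter activity; cells had been exposed to compound and 0.5nM 17-beta-estradiol for 18 h at 37 C. Hill-equation fitting yielded IC50 and maximal response.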

The target in assay [8] is Bile acid receptor (Homo sapiens) (UniProt Q96RI1). In words: qHTS assay for small molecule agonists of farnesoid X receptor signaling (AID 588527; calls by dose curve;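 note: 0% = vehicle basal and 100% = reference agonist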). The following applies: HEK293T FXR-UAS-bla, beta-lactamase ratio, 16 h; stronger effect = higher value. The essentials: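 Read-out: beta-lactamase reporter fluorescence with CCF4 substrate in GeneBLAzer FXR-UAS-bla HEK293T cells, after 16 h compound exposure at 37 C. Response scaled between DMSO basal (0%) and chenodeoxycholic acid at 100 uM (100%).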
Bile acid receptor (Homo sapiens), sequence (Q96RI1 whole entry, looked up): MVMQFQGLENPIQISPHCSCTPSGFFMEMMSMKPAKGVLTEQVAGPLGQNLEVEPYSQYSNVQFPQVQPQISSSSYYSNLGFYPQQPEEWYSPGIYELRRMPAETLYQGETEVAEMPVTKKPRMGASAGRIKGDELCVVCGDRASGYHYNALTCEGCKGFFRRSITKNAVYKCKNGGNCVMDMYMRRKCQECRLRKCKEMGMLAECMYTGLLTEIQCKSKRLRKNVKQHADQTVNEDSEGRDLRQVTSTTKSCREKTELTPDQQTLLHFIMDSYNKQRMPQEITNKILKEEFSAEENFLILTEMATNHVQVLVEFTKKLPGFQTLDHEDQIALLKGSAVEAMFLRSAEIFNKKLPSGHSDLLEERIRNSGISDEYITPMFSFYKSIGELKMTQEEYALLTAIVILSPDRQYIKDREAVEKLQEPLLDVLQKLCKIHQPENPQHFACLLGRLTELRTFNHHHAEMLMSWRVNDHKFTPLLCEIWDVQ

Assay [9] addresses Peroxisome proliferator-activated receptor delta (Homo sapiens) (UniProt Q03181). As to the kind of experiment: qHTS assay for small molecule agonists of peroxisome proliferator-activated receptor delta signaling (AID 588534; calls by dose curve;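 note: 0% = DMSO basal wells and 100% = positive control agonist at 10 µM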). The following applies: HEK293T PPARdelta-UAS-bla, beta-lactamase ratio, 18 h; series mostly up to 76.7 µM. The essentials:
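EC50 and efficacy values derive from Hill fits of a concentration series in a beta-lactamase reporter cell assay. Exposure is 18 hrs at 37 C, with CCF4 fluorescence as the readout.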

The nature of assay [10]: qHTS assay for small molecule antagonists of peroxisome proliferator-activated receptor delta signaling (AID 588535; active = well fitted inhibition curve with a large enough effect in the signal ratio, with a control signal flat, not every such curve was filed as active; the % refers to the signal ratio;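 for max response: cells co-treated with a PPAR-delta agonist as stimulator during compound exposure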). To be noted: HEK293T PPARd-UAS-bla, beta-lactamase FRET ratio, 18 h; 460 nm channel. The essentials:
(§1)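 Compounds tested in titration on PPAR-delta-UAS-bla HEK293T cells grown in charcoal/dextran-stripped serum (2%); beta-lactamase activity read via CCF4 emission at 460 and 530 nm.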

Assay [11] addresses Peroxisome proliferator-activated receptor delta (Homo sapiens) (UniProt Q03181). Described as above. The following applies: HEK293T PPARd-UAS-bla, beta-lactamase FRET ratio, 18 h; series mostly up to 76.7 µM. An outline of the steps:
as §1

Assay [12] deals with Peroxisome proliferator-activated receptor gamma (Homo sapiens) (UniProt P37231). As to the kind of experiment: qHTS assay for small molecule antagonists of peroxisome proliferator-activated receptor gamma signaling (AID 588537; active = well fitted inhibition curve with a large enough effect in the signal ratio, with a control signal flat, not every such curve was filed as active; the % refers to the signal ratio;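 note: reporter cells co-stimulated with 50 nM rosiglitazone agonist during compound treatment; % of control where 0% means no effect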). The following applies: HEK293 PPARg-UAS-bla, beta-lactamase ratio, antagonist mode; series mostly up to 76.8 µM. The essentials:
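HEK293 cells, PPAR-gamma-UAS-bla, 3000/well. Pre-incubation 6-6.5 h, 37 C. Compound titration with rosiglitazone 50 nM final, 16 h. CCF4 dye, 2 h RT, dual-emission fluorescence.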

For assay [13], the target named is Retinoic acid receptor RXR-alpha (Homo sapiens) (UniProt P19793). As to the kind of experiment: qHTS assay for small molecule antagonists of retinoid X receptor alpha signaling (AID 588546; active = well fitted inhibition curve with a large enough effect in the signal ratio, with a control signal flat, not every such curve was filed as active; the % refers to the signal ratio;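 note: cells stimulated with 9-cis-retinoic acid as agonist; % is set by controls: 0 for no effect and ±100 for the full control effect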). To be noted: HEK293T RXRa-UAS-bla, beta-lactamase ratio, antagonist mode. The essentials:
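Beta-lactamase reporter inhibition, read as CCF4 fluorescence ratio (ex 405, em 460/530 nm) after 2 h at RT. HEK293T UAS-bla cells, 2500/well, were stimulated with 9-cis-RA at 500 or 100 nM final alongside test compound for 18 h at 37 C.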

Assay [14] in a line: qHTS assay for small molecule disruptors of the mitochondrial membrane potential - 1 hr assay (AID 651754; calls by dose curve; note: nearly all actives have a fitted effect of over 35% in size; note: potency is the fitted concentration of half-maximal effect). The following applies: series mostly up to 92.2 µM. An outline of the steps:
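In this qHTS format, a 1 hr compound treatment of HepG2 cells precedes Mito-MPS staining, and membrane potential is judged from aggregate (red) against monomer (green) fluorescence intensity.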

Assay [15] in a line: qHTS assay for small molecule agonists of the antioxidant response element (ARE) signaling pathway measured by Nrf2-dependant transcriptional activity (AID 720636; active = well fitted curve in the direction sought with a large enough effect in the repeat runs; an effect the other way counts as inactive or inconclusive; note: % of control where 0% means no effect). The following applies: ARE-luc HepG2, Nrf2 luciferase reporter, 16 h; series mostly up to 92.4 µM. The essentials:
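HepG2 ARE-luc reporter line, 1% dialyzed FBS; 6 hr attachment at 37 C, compound pinned in, 16 hr at 37 C/5% CO2; ONE-Glo, 30 min RT, luminescence read.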

The nature of assay [16]: qHTS assay for small molecule agonists of the antioxidant response element (ARE) signaling pathway (AID 651741; active = well fitted activation curve with a large enough effect in the signal ratio; the % refers to the signal ratio; note: % of control where 0% means no effect). The following applies: HepG2 ARE-bla reporter, beta-lactamase FRET ratio, 16 h; series mostly up to 96 µM. An outline of the steps: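 Beta-lactamase reporter expression driven by the antioxidant response element in HepG2 cells was detected by fluorescence with LiveBLAzer B/G FRET substrate (2 h, room temperature) following 16 h compound treatment at 37 C.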

Assay [17] addresses Nuclear receptor ROR-gamma (Homo sapiens) (UniProt P51449). As to the kind of experiment: qHTS assay for small molecule antagonists of the retinoid-related orphan receptor gamma (ROR-gamma) signaling pathway (AID 651802).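 Note: CHO cells with doxycycline-induced ROR-gamma expression; luciferase reporter luminescence driven by ROR response element; % is set by controls: 0 for no effect and ±100 for the full control effect; nearly all actives have a fitted effect of over 60% in size.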 To be noted: ROR-gamma antagonist cell reporter assay; series mostly up to 92.2 µM. An outline of the steps:
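Doxycycline-induced reporter activity in engineered CHO cells (TET-inducible ROR, RORE-LUC) was measured by luminescence after 16hr compound exposure at 37C.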

Assay [18] is described as follows: Cell Viability - N2a (AID 540).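 For activity change, negative = cytotoxicity: plate controls were DMSO alone for no effect and tamoxifen control for full effect.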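 Note: cells exposed to compound for 40 h at 37 °C; nearly all actives have a fitted effect of over 45% in size.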 Note: potency is the fitted concentration of half-maximal effect. To be noted: N2a mouse neuroblastoma cell viability; activity change, negative = cytotoxicity: at 92.2 µM (top of the series). The essentials: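 In this qHTS cytotoxicity screen, ATP-dependent luciferase luminescence reports viable N2a cells after a 40 hr compound exposure in complete culture medium. Potencies are AC50 values from standard Hill equation fits.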

Assay [19] deals with Estrogen receptor (Homo sapiens) (UniProt P03372). In words: qHTS assay for small molecule agonists of estrogen receptor alpha signaling (AID 588514; calls by dose curve;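 note: 0% = vehicle only and 100% = reference agonist; nearly all actives have a fitted effect of over 70% in size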). The following applies: ER-alpha-UAS-bla HEK293, beta-lactamase ratio, 18 h; series mostly up to 76.8 µM. An outline of the steps:
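Fluorescence from CCF4 cleavage reports ER-alpha-driven beta-lactamase expression in HEK 293 cells treated 18 hrs at 37 C. Data normalized to 17-beta-estradiol (20 nM) and DMSO, fitted to Hill equation.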

For assay [20], the target named is Thyroid hormone receptor beta (Homo sapiens) (UniProt P10828). As to the kind of experiment: qHTS assay for small molecule antagonists of thyroid hormone receptor beta signaling (AID 588547; active = well fitted inhibition curve with a large enough effect in the signal ratio, with a control signal flat, not every such curve was filed as active; the % refers to the signal ratio;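 note: cells stimulated with 0.4 nM T3 agonist during compound exposure; % is set by controls: 0 for no effect and ±100 for the full control effect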). To be noted: TR-UAS-bla HEK293, beta-lactamase ratio, antagonist mode, 18 h. An outline of the steps:
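TR-UAS-bla GripTite HEK293 cells in 2% charcoal/dextran FBS medium were preincubated 4 h at 37 C, given compound (0.59 nM to 92 uM) plus 0.4 nM T3 (final) for 18 h, then CCF4 for 2 h at RT; Hill fit gave IC50.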

The results in this text go back to PubChem BioAssay (NCATS).

Several values for one entry are separate records, joined by “and”; a condition that tells them apart may be missing. Equal entries are not always repeated. Records with an inconclusive call do not appear. Activity calls are given as the source filed them. Unless noted, calls come from the whole dose curve; as a rule, active = well fitted curve in the direction sought with a large enough effect; inconclusive = small, poorly fitted or top-dose-only effect, or another doubt; inactive = no such curve, though single readings can be large; an effect the other way counts as inactive or inconclusive.

Peroxisome proliferator-activated receptor gamma (Homo sapiens), sequence (P37231 whole entry, looked up): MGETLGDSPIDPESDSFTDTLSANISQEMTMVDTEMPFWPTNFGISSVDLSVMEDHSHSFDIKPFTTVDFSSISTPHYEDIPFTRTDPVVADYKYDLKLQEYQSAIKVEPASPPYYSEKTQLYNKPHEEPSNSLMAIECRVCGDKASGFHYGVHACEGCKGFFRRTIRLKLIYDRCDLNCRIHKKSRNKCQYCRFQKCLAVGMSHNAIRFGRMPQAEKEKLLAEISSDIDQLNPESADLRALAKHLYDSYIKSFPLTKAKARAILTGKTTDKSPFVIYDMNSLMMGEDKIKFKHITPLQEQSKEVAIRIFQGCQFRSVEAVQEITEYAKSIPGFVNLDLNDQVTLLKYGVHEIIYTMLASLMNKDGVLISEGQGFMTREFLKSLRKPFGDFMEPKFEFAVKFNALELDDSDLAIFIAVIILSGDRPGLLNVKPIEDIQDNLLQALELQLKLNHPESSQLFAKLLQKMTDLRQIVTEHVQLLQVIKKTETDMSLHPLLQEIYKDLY
Nuclear receptor ROR-gamma (Homo sapiens), sequence (P51449 whole entry, looked up): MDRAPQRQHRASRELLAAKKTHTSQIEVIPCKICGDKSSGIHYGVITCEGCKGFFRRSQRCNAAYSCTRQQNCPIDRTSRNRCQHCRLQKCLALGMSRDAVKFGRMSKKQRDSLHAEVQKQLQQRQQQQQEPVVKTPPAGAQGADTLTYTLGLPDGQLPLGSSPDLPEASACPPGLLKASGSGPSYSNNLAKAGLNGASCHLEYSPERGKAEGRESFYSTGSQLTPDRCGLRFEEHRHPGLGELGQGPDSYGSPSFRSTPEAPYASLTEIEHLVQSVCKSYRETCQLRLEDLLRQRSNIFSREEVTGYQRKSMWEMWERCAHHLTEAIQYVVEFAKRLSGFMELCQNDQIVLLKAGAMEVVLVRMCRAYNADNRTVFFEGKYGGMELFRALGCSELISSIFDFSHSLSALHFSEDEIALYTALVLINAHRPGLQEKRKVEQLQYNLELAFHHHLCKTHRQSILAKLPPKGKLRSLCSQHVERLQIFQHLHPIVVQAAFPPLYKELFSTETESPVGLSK
Retinoic acid receptor RXR-alpha (Homo sapiens), sequence (P19793 whole entry, looked up): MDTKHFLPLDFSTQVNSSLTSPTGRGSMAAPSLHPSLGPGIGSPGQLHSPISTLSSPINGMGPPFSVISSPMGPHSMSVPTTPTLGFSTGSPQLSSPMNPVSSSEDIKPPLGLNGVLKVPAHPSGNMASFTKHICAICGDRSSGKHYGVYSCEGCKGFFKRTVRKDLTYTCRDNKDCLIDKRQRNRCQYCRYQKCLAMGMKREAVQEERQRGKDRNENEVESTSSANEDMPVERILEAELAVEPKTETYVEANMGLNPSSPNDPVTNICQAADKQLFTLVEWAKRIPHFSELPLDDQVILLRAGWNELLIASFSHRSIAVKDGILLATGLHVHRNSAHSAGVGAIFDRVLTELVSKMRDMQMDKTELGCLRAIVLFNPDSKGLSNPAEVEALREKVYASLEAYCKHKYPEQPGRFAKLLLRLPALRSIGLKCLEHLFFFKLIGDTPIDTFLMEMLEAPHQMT
Peroxisome proliferator-activated receptor delta (Homo sapiens), sequence (Q03181 whole entry, looked up): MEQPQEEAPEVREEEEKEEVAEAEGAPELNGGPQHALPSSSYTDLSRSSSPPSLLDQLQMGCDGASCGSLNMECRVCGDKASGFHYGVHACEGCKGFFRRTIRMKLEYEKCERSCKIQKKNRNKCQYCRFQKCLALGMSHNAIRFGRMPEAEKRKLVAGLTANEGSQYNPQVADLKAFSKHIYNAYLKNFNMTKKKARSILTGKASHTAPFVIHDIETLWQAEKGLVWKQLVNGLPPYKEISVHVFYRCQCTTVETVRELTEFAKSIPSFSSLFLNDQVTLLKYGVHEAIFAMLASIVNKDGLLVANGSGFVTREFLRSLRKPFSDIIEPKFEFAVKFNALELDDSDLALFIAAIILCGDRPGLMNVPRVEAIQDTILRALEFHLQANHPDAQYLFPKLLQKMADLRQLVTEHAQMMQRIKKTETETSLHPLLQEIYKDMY
Estrogen receptor (Homo sapiens), sequence (P03372 whole entry, looked up): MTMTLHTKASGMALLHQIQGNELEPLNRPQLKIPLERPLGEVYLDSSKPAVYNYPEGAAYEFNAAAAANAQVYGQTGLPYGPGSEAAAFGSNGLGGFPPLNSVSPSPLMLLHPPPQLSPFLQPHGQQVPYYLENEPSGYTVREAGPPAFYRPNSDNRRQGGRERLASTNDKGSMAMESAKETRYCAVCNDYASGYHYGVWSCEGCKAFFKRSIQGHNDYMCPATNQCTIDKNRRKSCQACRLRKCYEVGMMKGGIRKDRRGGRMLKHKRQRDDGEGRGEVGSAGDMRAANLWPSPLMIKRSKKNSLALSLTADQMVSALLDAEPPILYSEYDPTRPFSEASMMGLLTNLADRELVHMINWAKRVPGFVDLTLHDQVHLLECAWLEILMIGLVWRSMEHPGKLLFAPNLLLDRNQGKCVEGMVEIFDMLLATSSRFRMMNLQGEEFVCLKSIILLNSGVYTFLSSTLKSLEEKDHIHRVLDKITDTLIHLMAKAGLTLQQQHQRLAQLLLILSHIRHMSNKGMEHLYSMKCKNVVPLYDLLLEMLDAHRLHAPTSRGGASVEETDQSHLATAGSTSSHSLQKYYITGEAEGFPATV
Thyroid hormone receptor beta (Homo sapiens), sequence (P10828 whole entry, looked up): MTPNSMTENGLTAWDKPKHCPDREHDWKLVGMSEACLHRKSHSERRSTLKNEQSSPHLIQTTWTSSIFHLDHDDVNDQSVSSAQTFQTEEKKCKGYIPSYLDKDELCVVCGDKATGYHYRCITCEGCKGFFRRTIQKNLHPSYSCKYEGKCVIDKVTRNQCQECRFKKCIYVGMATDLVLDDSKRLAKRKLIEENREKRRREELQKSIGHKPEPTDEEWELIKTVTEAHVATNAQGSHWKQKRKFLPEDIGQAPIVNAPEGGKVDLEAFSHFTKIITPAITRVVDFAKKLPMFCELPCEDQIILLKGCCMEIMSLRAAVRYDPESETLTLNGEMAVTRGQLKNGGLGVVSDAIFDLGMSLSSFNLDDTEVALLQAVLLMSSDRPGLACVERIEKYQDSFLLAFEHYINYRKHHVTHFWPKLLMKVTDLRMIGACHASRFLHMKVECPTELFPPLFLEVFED

In the case of `O=C(Cl)c1ccccc1F`, in assay [1], the Potency is > 92 µM (inactive). Besides, the Potency result in assay [2], in assay [3], in assay [4], in assay [5], in assay [6] and in assay [7] was “inactive” each time. In addition, the Potency entry in assay [12], in assay [14] and in assay [15] was “inactive” each time. Further, the activation in [8] is 2.29% (inactive). Further, the result in [9] and in [11] was inactive. In addition, the values for the max response in assay [10] and in [13] were -9.33% and 13.4% (inactive), respectively.
Take `CN(C)C(=O)Nc1cccc(C(F)(F)F)c1`: the Potency in [1] was > 92 µM (inactive). For the same molecule, the Potency entry in assay [2], in assay [4], in assay [5], in assay [6], in assay [12] and in assay [16] was “inactive” throughout. Further, the Potency entry in [14], in [17] and in assay [15] was “inactive” each time. For the same molecule, the outcome in [9] and in [11] was inactive. Also, the max response was -0.756% and 6.11% in [10]; 1.67% (inactive) and -16% (inactive) in [13].
For the molecule `N#CC(Cl)(Cl)Cl`, the Potency in assay [1] is > 92 µM (inactive). In addition, the Potency result in assay [18], in [4], in assay [5], in [6], in assay [7] and in [19] was “inactive” in each case. The Potency result in assay [16], in assay [14] and in assay [15] was “inactive” in each case. In assay [8], the activation is -1.65% (inactive). Further, the result in assay [9] was inactive.
For the molecule `Cc1ccc(N)c(C)c1`, the Potency entry in assay [18], in [2], in [3], in assay [4], in assay [5] and in assay [12] was “inactive” each time. The Potency entry in assay [14] and in assay [15] was “inactive” throughout. In addition, the activation in assay [8] is 3.12% (inactive). In addition, the figures for the max response in [10] and in assay [13] were 14.7% and -1.52% (inactive), respectively. For the same molecule, the outcome in [11] was inactive. The activity change % (negative = inhibition) in [20] is 2.7% (inactive).
`ClCC(Br)CBr` (centres undefined): the Potency in assay [1] is > 92 µM (inactive). The Potency entry in assay [2], in assay [3], in assay [4], in assay [6], in assay [7] and in assay [19] was “inactive” in each case. Besides, the Potency entry in assay [17] and in [15] was “inactive” throughout. The activity change % (negative = inhibition) in assay [20] is 6.39% (inactive).
For the molecule `c1ccc(Nc2ccc(Nc3ccccc3)cc2)cc1`, the Potency in assay [1] was > 92 µM (inactive); in [18], 15.8 µM (active); in assay [14], 42.2 µM (active). Also, the Potency entry in assay [4], in assay [5] and in assay [17] was “inactive” in each case. The activation in [8] is -1.54% (inactive). The max response was 91.4% in assay [10] and -13.3% (inactive) in [13]. Besides, the outcome in [11] was inactive.
